Data reported in PubChem BioAssay.
A number with no mark means an inactive call. How the calls were made is not given here.

target: Pantothenate synthetase (Mycobacterium tuberculosis (strain ATCC 25618 / H37Rv)) (UniProt P9WIL5); assay: Recombinant Mtb pantothenate synthetase (PanC) inhibitors, coupled enzyme, confirmatory (AID 375); details: coupled enzyme assay; at 10 µM, hits give high values;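 further: 0% = full reaction with vehicle and 100% = no enzyme background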
Sequence (P9WIL5 whole entry, looked up): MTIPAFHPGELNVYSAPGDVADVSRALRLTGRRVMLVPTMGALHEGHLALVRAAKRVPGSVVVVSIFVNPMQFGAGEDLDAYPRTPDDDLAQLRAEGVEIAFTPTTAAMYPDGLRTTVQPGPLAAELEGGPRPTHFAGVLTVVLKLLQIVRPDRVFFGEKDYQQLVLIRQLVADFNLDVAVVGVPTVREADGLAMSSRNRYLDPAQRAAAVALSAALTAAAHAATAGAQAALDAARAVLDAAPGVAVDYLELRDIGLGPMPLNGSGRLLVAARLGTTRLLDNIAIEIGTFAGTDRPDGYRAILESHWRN

| Structure (SMILES) | inhibition [%] |
| --- | --- |
| COC(=O)C1C(=O)C2=C(CC1C)NC(=O)CC2c1ccccc1 (stereo unspecified) | 0 |
| C[C@]12CC[C@@H]3c4ccc(O[C@@H]5O[C@H](C(=O)O)[C@@H](O)[C@H](O)[C@H]5O)cc4CC[C@H]3[C@@H]1C[C@@H](O)[C@@H]2O | 14 |
| Cc1nnc2n(-c3ccccc3)c(=O)c3c4c(sc3n12)CCCC4 | 2 |
| O=C(NC1=NCCS1)c1ccc2c(c1)C(=O)N(Cc1ccco1)C2=O | 0 |
| Cc1ccc2oc(C(=O)Nc3c(C)n(C)n(-c4ccccc4)c3=O)c(C)c2c1 | 0 |
| Cn1c(=O)[nH]c(=O)c2c1nc(N1CCCCC1)n2CCSc1ncccn1 | 0 |
| Cc1ccc(C2=Nc3ccccc3NC(C)(c3ccc(C)o3)C2)o1 (stereo unspecified) | 0 |
| Nc1nc2n(n1)C(c1cccc(Br)c1)CC(c1ccccc1)N2 (stereo unspecified) | 0 |
| C=CCSc1n[nH]c(-c2ccc(OC)cc2)n1 | 0 |
| CCOC(=O)Cc1csc(NC(=O)CSc2nnc(C)n2C)n1 | 0 |
| CCn1ncc(C2=NOC(C(=O)NCc3ccccc3)C2)c1C (stereo unspecified) | 6 |
| COCCn1nnnc1CN(Cc1cccnc1)Cc1cc2cc(OC)ccc2[nH]c1=O | 6 |
| O=S1(=O)CCC(N=Cc2cc(Br)ccc2O)C1 (stereo unspecified) | 0 |
| CCCn1c(SCC(=O)N2CCCc3ccccc32)nnc1-c1ccccn1 | 3 |
| CN1CCN(CC(=O)Nc2ccc(Cl)cc2Cl)CC1 | 3 |
| COc1ccc(-n2ncc3c(NCCCN4CCOCC4)ncnc32)cc1 | 6 |
